From the supplement of paper PMC12024424
Where a name gives a salt, the structure may show the parent alone.

The molecules below were run on Staphylococcus aureus Sa2 (MRSA, cystic fibrosis isolate) (assay: growth reduction vs untreated control (viable cell count); higher = stronger antibacterial activity; extreme values may be limits of the assay). Settings: 0.1 mM; 24 h.
Protocol: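 Single-dose screen of the MedChem Express Drug Repurposing Library (0.1 mM, 1% DMSO) against planktonic MRSA S. aureus Sa2 (CF isolate) in TSB in 96-well plates, 37 °C aerobic, 24 h. Assays were run in triplicate and repeated twice.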

| SMILES | growth reduction |
| --- | --- |
| CC(=O)Oc1cc(C)c(OC(C)=O)c2ccccc12 [Vitamin K4] | 97% |
| CC(=O)[C@]1(O)Cc2c(O)c3c(c(O)c2[C@@H](O[C@H]2C[C@H](N)[C@H](O)[C@H](C)O2)C1)C(=O)c1ccccc1C3=O [Idarubicin (hydrochloride)] | 100% |
| CC1=CC(=O)c2ccccc2C1=O [Menadione] | 100% |
| C=C[C@@H]1C[C@]1(NC(=O)[C@@H]1C[C@@H]2CN1C(=O)[C@H](C(C)(C)C)NC(=O)O[C@@H]1C[C@H]1CCCCCc1nc3ccc(OC)cc3nc1O2)C(=O)NS(=O)(=O)C1CC1 [Grazoprevir] | 100% |
| Clc1ccc(CSC(Cn2ccnc2)c2ccc(Cl)cc2Cl)cc1 (stereo not given) [Sulconazole (mononitrate)] | 100% |
| CNC(=O)c1ccc(Nc2ncc(C(F)(F)F)c(NCc3nccnc3N(C)S(C)(=O)=O)n2)cc1 [Defactinib] | 95% |
| NCCCC[C@H](NC(=O)[C@@H](NC(=O)[C@H](Cc1c[nH]c2ccccc12)NC(=O)[C@H](CCCCN)NC(=O)[C@H](CCCCN)NC(=O)[C@H](Cc1c[nH]c2ccccc12)NC(=O)[C@H](Cc1c[nH]c2ccccc12)NC(=O)[C@H](CCCCN)NC(=O)[C@@H](N)CCCCN)C(c1ccccc1)c1ccccc1)C(N)=O | 100% |
| O=C(O)c1ccc2nc(-c3cc(Cl)cc(Cl)c3)oc2c1 [Tafamidis] | 100% |
| Cc1cnc(NC(=O)Nc2cc(Br)c(C)cc2OC[C@@H]2CNCCO2)cn1 [Rabusertib] | 100% |
| CCCCCOc1ccccc1/C(=C\SC)n1ccnc1 [Neticonazole (hydrochloride)] | 100% |
